Data on eight sequences can be found in publication PMC7862700, “An all-to-all approach to the identification of sequence-specific readers for epigenetic DNA modifications on cytosine”.

Holding throughout (assay): DAPPL (digital affinity profiling via proximity ligation, sequencing); 10 mM Tris-HCl pH 7.5, 50 mM NaCl, 1 mM DTT, 4% glycerol, room temperature, 30 min; GST-TFs on glutathione beads, 16-mer random dsDNA library, 0.1% formaldehyde crosslink after washing; high values mean tight binding
One experiment deals with T1, FEV (Homo sapiens, UniProt Q99581 1-238).
T1 sequence: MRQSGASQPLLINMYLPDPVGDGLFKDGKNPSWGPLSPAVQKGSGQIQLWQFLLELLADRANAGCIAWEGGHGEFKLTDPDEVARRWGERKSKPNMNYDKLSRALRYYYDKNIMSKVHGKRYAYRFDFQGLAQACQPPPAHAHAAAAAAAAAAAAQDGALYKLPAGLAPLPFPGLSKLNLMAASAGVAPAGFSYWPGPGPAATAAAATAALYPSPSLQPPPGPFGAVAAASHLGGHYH
The following applies: protein: recombinant; tags: N-terminal GST; dsDNA, one strand shown. The gist of the method: (§1)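 Human transcription factors fused to GST were expressed in yeast, captured on glutathione beads, given DNA barcodes and pooled with a GST-only negative control. Pools were incubated with 200 nmole of a 16-mer random double-stranded DNA library in Tris/NaCl/DTT/glycerol buffer at room temperature for 30 min. They were then washed, crosslinked with 0.1% formaldehyde, proximity-ligated (BsaI/T4 ligase, 1 h, 37 °C), PCR-amplified and sequenced on an Illumina NextSeq500. Binding signal is each 6-mer's read frequency for a factor divided by its frequency for the GST control.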

Another experiment deals with ETV5 (Homo sapiens, UniProt P41161 1-510). To be noted: protein: recombinant; tags: N-terminal GST; dsDNA, one strand shown. The gist of the method:
as §1

The next experiment deals with HSF1 (Homo sapiens, UniProt Q00613 1-529). To be noted: protein: recombinant; tags: N-terminal GST; chain copies: 3; dsDNA, one strand shown. In a few lines:
as §1

Another experiment concerns the target T2, SPIC (Homo sapiens, UniProt Q8N5J4 1-248).
T2 sequence: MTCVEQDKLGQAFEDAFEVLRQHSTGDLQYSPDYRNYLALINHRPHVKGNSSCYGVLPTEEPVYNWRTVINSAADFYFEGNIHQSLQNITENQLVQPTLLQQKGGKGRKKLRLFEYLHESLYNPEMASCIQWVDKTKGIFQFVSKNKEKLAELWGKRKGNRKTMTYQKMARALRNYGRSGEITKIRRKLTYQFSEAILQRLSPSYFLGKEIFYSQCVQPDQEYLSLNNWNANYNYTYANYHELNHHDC
The following applies: protein: recombinant; tags: N-terminal GST; dsDNA, one strand shown. The gist of the method:
as §1

The target in the next experiment is ELF4 (Homo sapiens, UniProt Q99607 1-663). To be noted: protein: recombinant; tags: N-terminal GST; dsDNA, one strand shown. The gist of the method: as §1
ELF4, sequence (Q99607 whole entry): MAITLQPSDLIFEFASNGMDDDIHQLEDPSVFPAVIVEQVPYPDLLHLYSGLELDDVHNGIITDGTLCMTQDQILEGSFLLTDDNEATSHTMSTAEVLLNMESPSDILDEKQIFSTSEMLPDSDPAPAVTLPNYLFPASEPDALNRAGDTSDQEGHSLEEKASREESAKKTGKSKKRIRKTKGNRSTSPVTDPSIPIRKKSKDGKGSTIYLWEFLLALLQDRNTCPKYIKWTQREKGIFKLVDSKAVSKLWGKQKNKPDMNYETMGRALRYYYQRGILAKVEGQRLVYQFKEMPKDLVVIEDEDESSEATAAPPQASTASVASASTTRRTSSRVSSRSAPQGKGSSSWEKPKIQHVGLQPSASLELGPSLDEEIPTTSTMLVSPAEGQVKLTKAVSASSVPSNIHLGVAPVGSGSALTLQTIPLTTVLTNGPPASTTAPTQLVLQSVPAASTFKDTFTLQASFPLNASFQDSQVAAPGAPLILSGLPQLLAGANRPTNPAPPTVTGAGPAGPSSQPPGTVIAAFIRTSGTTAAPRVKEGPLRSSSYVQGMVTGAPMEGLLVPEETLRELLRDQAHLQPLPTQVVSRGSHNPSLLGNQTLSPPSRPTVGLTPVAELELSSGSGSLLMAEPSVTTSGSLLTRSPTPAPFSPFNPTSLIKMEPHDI
The target in the next experiment is T3, ELK4 (Homo sapiens, UniProt P28324-2 1-405).
T3 sequence: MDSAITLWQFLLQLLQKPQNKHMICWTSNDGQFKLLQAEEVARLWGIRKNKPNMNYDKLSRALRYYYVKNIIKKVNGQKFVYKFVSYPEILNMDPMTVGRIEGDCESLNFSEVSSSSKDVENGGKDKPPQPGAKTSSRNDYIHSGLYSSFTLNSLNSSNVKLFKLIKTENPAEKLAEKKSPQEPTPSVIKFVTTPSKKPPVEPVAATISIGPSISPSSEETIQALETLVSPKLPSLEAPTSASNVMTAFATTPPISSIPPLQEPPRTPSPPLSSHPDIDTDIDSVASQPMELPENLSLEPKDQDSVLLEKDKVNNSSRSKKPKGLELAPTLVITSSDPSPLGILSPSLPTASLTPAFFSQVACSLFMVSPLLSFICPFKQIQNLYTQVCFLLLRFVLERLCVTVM
To be noted: protein: recombinant; tags: N-terminal GST; dsDNA, one strand shown. In a few lines:
as §1

Another experiment deals with T4, ETV2 (Homo sapiens, UniProt O00321 1-342).
T4 sequence: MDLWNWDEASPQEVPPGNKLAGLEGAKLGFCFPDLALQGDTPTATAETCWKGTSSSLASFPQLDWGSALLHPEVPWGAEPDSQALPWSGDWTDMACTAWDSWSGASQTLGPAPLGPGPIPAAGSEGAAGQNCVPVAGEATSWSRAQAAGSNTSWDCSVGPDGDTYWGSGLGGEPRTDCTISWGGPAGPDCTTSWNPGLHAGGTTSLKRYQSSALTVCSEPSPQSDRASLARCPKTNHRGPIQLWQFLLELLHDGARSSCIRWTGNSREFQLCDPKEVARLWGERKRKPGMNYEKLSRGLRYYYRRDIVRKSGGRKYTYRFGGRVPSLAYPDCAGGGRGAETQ
To be noted: protein: recombinant; tags: N-terminal GST; dsDNA, one strand shown. In a few lines: as §1

The next experiment has as its target T5, ELF3 (Homo sapiens, UniProt P78545 1-371).
T5 sequence: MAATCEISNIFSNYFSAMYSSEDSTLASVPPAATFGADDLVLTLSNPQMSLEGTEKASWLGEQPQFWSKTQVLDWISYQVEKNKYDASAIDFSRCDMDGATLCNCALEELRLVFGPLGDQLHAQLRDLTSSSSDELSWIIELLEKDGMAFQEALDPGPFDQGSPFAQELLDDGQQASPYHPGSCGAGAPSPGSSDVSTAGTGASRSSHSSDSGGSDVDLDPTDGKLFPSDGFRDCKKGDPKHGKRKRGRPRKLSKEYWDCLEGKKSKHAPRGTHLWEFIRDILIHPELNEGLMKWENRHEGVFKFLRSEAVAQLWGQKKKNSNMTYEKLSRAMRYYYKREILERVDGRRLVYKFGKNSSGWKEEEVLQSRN
To be noted: protein: recombinant; tags: N-terminal GST; dsDNA, one strand shown. In a few lines:
as §1

The target of the next experiment is CRX (Homo sapiens, UniProt O43186 1-299). The following applies: protein: recombinant; tags: N-terminal GST; dsDNA, one strand shown. The gist of the method: as §1
CRX, sequence (O43186 whole entry): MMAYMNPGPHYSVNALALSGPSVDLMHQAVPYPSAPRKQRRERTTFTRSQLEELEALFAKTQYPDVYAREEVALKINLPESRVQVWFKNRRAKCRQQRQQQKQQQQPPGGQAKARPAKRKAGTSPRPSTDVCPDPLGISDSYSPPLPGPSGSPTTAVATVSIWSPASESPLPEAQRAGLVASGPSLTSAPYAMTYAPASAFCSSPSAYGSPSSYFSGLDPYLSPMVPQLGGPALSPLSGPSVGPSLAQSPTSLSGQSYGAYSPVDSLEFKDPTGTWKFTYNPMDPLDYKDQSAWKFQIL
The next experiment has as its target ETV1 (Homo sapiens, UniProt P50549 1-477). To be noted: protein: recombinant; tags: N-terminal GST; dsDNA, one strand shown. The gist of the method: as §1

ETV1, sequence (P50549 whole entry): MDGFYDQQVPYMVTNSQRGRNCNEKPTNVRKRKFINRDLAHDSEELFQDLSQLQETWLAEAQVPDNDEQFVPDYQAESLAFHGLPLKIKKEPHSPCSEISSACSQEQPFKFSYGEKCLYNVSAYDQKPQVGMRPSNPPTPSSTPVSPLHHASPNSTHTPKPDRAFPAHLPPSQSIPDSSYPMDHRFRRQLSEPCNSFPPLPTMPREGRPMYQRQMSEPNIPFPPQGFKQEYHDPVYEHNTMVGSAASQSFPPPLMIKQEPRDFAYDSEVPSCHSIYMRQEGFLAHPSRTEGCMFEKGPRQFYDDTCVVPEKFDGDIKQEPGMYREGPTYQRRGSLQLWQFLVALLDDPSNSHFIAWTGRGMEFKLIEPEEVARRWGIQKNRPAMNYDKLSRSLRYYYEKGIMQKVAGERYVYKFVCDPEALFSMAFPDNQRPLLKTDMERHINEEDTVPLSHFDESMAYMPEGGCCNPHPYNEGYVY
ETV5, sequence (P41161 whole entry): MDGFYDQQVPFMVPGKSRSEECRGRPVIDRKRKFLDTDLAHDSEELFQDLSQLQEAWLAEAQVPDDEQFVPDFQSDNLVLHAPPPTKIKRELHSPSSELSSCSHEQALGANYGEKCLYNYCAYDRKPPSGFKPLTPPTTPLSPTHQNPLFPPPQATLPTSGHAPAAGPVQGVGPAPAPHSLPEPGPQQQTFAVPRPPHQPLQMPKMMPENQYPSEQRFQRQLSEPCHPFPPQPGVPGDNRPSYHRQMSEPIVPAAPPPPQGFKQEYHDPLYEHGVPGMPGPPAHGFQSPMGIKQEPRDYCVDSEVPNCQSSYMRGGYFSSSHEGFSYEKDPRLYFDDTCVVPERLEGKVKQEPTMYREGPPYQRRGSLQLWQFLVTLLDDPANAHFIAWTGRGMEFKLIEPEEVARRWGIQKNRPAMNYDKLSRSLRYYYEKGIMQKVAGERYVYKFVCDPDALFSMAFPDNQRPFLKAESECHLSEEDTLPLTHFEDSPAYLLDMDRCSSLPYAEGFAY
HSF1, sequence (Q00613 whole entry): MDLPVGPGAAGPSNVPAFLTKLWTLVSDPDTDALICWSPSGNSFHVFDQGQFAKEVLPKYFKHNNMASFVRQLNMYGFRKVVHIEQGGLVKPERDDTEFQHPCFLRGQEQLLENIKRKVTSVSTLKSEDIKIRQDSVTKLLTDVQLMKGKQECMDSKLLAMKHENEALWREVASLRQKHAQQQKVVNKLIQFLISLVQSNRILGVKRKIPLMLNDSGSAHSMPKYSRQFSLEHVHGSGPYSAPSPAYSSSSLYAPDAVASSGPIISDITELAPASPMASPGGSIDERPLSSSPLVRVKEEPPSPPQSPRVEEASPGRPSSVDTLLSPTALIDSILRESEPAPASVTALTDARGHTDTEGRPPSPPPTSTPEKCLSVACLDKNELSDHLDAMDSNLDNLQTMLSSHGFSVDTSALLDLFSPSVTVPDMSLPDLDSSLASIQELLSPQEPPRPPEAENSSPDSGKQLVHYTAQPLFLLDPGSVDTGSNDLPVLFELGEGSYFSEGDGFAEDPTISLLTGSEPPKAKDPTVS

On to TGATAT, for which the binding signal is 1.07 fold enrichment (6-mer frequency, TF over GST control) with FEV; 1.1 fold enrichment (6-mer frequency, TF over GST control) in the experiment with ETV5; 1.01 fold enrichment (6-mer frequency, TF over GST control) in the experiment with HSF1; 1.05 fold enrichment (6-mer frequency, TF over GST control) in the experiment with SPIC; 1.12 fold enrichment (6-mer frequency, TF over GST control) in the experiment with ELF4; 1.14 fold enrichment (6-mer frequency, TF over GST control) with ELK4. The binding signal is 1.21 fold enrichment (6-mer frequency, TF over GST control) with ETV2; 1.04 fold enrichment (6-mer frequency, TF over GST control) in the experiment with ELF3; 1.08 fold enrichment (6-mer frequency, TF over GST control) with CRX.
In the case of TAGAAT, the binding signal in the experiment with FEV is 1.04 fold enrichment (6-mer frequency, TF over GST control); in the experiment with ETV5, 1.03 fold enrichment (6-mer frequency, TF over GST control); with HSF1, 3.07 fold enrichment (6-mer frequency, TF over GST control); in the experiment with SPIC, 1.04 fold enrichment (6-mer frequency, TF over GST control); with ELF4, 1.13 fold enrichment (6-mer frequency, TF over GST control); with ELK4, 1.14 fold enrichment (6-mer frequency, TF over GST control). The binding signal was 1.06 fold enrichment (6-mer frequency, TF over GST control) in the experiment with ETV2; 1.19 fold enrichment (6-mer frequency, TF over GST control) in the experiment with ELF3; 1.83 fold enrichment (6-mer frequency, TF over GST control) with CRX.
AACAAG: the binding signal was 1.03 fold enrichment (6-mer frequency, TF over GST control) with FEV; 1.14 fold enrichment (6-mer frequency, TF over GST control) with ETV5; 1.03 fold enrichment (6-mer frequency, TF over GST control) with HSF1; 1.15 fold enrichment (6-mer frequency, TF over GST control) with SPIC; 1.17 fold enrichment (6-mer frequency, TF over GST control) in the experiment with ELF4; 1.01 fold enrichment (6-mer frequency, TF over GST control) with ELK4. The binding signal was 1 fold enrichment (6-mer frequency, TF over GST control) in the experiment with ETV2; 1.26 fold enrichment (6-mer frequency, TF over GST control) with ELF3; 1.13 fold enrichment (6-mer frequency, TF over GST control) with ETV1.
Regarding CTGCCC, the binding signal with FEV was 1.37 fold enrichment (6-mer frequency, TF over GST control); with ETV5 it was 1.25 fold enrichment (6-mer frequency, TF over GST control); in the experiment with HSF1, 1.05 fold enrichment (6-mer frequency, TF over GST control); with SPIC, 1.42 fold enrichment (6-mer frequency, TF over GST control); in the experiment with ELF4 it was 1.29 fold enrichment (6-mer frequency, TF over GST control); with ELK4 it was 1.42 fold enrichment (6-mer frequency, TF over GST control). Also, the binding signal with ETV2 was 1.38 fold enrichment (6-mer frequency, TF over GST control); with ELF3, 1.09 fold enrichment (6-mer frequency, TF over GST control); with ETV1, 1.2 fold enrichment (6-mer frequency, TF over GST control).
With TGTTCA, the binding signal with FEV is 1.19 fold enrichment (6-mer frequency, TF over GST control); with ETV5, 1.18 fold enrichment (6-mer frequency, TF over GST control); in the experiment with HSF1, 1.09 fold enrichment (6-mer frequency, TF over GST control); with SPIC, 1.17 fold enrichment (6-mer frequency, TF over GST control); in the experiment with ELF4, 1.21 fold enrichment (6-mer frequency, TF over GST control); with ELK4 it was 1.28 fold enrichment (6-mer frequency, TF over GST control). The binding signal with ETV2 is 1.07 fold enrichment (6-mer frequency, TF over GST control); in the experiment with ELF3, 1.22 fold enrichment (6-mer frequency, TF over GST control); with ETV1, 1.21 fold enrichment (6-mer frequency, TF over GST control).
Take ATTCAA: the binding signal with FEV was 1.27 fold enrichment (6-mer frequency, TF over GST control); with ETV5, 1.32 fold enrichment (6-mer frequency, TF over GST control); with HSF1, 1.32 fold enrichment (6-mer frequency, TF over GST control); with SPIC, 1.32 fold enrichment (6-mer frequency, TF over GST control); with ELF4, 1.34 fold enrichment (6-mer frequency, TF over GST control); with ELK4 it was 1.39 fold enrichment (6-mer frequency, TF over GST control). Besides, the binding signal in the experiment with ETV2 is 1.38 fold enrichment (6-mer frequency, TF over GST control); with ELF3, 1.38 fold enrichment (6-mer frequency, TF over GST control); in the experiment with CRX, 1.36 fold enrichment (6-mer frequency, TF over GST control); with ETV1 it was 1.32 fold enrichment (6-mer frequency, TF over GST control).
Take TCGACG: the binding signal was 1.17 fold enrichment (6-mer frequency, TF over GST control) with ETV5; 1.15 fold enrichment (6-mer frequency, TF over GST control) with HSF1; 1.07 fold enrichment (6-mer frequency, TF over GST control) in the experiment with SPIC; 1.08 fold enrichment (6-mer frequency, TF over GST control) with ELF4; 1.08 fold enrichment (6-mer frequency, TF over GST control) in the experiment with ELK4; 1.18 fold enrichment (6-mer frequency, TF over GST control) with ETV2. The binding signal with ELF3 was 1.06 fold enrichment (6-mer frequency, TF over GST control); with ETV1, 1.05 fold enrichment (6-mer frequency, TF over GST control).
As to TATGCG, the binding signal with FEV is 1.26 fold enrichment (6-mer frequency, TF over GST control); with ETV5, 1.29 fold enrichment (6-mer frequency, TF over GST control); with HSF1 it was 1.23 fold enrichment (6-mer frequency, TF over GST control); with SPIC it was 1.63 fold enrichment (6-mer frequency, TF over GST control); in the experiment with ELF4, 1.35 fold enrichment (6-mer frequency, TF over GST control); in the experiment with ELK4 it was 1.44 fold enrichment (6-mer frequency, TF over GST control). The binding signal is 1.45 fold enrichment (6-mer frequency, TF over GST control) with ETV2; 1.19 fold enrichment (6-mer frequency, TF over GST control) in the experiment with ELF3; 1.4 fold enrichment (6-mer frequency, TF over GST control) with CRX; 1.35 fold enrichment (6-mer frequency, TF over GST control) with ETV1.
